The values below come from PubChem BioAssay (NCI).

This is part of a sample that, as a whole, favours compounds with a hit. Of some 83,000 tested, about 20% had one in any assay.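 Testing used 96-well plates and a 48-hour single-concentration exposure. Example: -40 means 40% of the starting cells died.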 Values without a mark were called inactive. Calls of active or inactive are those of the source. How the source made its calls: active means growth percent below 10; inactive means the rest.

Among the test systems are RPMI-8226 leukemia; OVCAR-8 ovarian; OVCAR-5 ovarian; OVCAR-4 ovarian; IGROV1 ovarian; OVCAR-3 ovarian; HS 578T breast; NCI/ADR-RES ovarian; T-47D breast; BT-549 breast; MDA-MB-435 melanoma; SW-620 colon; MCF7 breast; HCT-116 colon; HCC-2998 colon; KM12 colon; SK-OV-3 ovarian.
What all share (test): NCI-60 one-dose screen, 48 h (100 = growth as untreated, 0 = no growth, -100 = all killed)
What all share (conditions): 10 µM

With `COc1ccc(-c2cc(/C=C3\C(=O)Nc4ccc(Cl)cc43)[nH]n2)cc1OC`, the growth with RPMI-8226 leukemia is 68.6%; in the experiment on OVCAR-8 ovarian, 81.4%; in the experiment on OVCAR-5 ovarian, 101%; in the experiment with OVCAR-4 ovarian, 19%; in the experiment on IGROV1 ovarian, 66.8%; in the experiment with OVCAR-3 ovarian it was 104%. Moreover, the growth with HS 578T breast was 87.8%; in the experiment with NCI/ADR-RES ovarian it was 91.5%; in the experiment on T-47D breast it was 72.2%; with BT-549 breast it was 99.7%; in the experiment on MDA-MB-435 melanoma, 91.5%; with SW-620 colon, 97.1%. Besides, the growth in the experiment with MCF7 breast was 63.1%; in the experiment with HCT-116 colon, 73.2%; in the experiment with HCC-2998 colon, 103%; with KM12 colon it was 29.3%.

Regarding `C(CCCC1=NCCO1)CCCC1=NCCO1`, the growth is 89.4% with RPMI-8226 leukemia; 106% with OVCAR-8 ovarian; 100% in the experiment with OVCAR-5 ovarian; 109% in the experiment with OVCAR-4 ovarian; 114% in the experiment on IGROV1 ovarian; 99.9% in the experiment with OVCAR-3 ovarian. Besides, the growth was 99.3% with HS 578T breast; 104% in the experiment with NCI/ADR-RES ovarian; 109% in the experiment with T-47D breast; 103% with BT-549 breast; 109% in the experiment on MDA-MB-435 melanoma; 99.4% in the experiment on SW-620 colon. Besides, the growth is 102% with MCF7 breast, 112% in the experiment with HCT-116 colon and 103% with KM12 colon.

For the molecule `CC1=C(N2CCOCC2)C(N2CCOCC2)=C(C)C(=O)C1=O`, the growth was 105% with RPMI-8226 leukemia; 97.2% in the experiment on OVCAR-8 ovarian; 97.6% in the experiment with OVCAR-5 ovarian; 104% in the experiment on OVCAR-4 ovarian; 101% in the experiment on IGROV1 ovarian; 109% in the experiment on OVCAR-3 ovarian. Further, the growth was 109% with HS 578T breast; 110% in the experiment with NCI/ADR-RES ovarian; 95.1% in the experiment on T-47D breast; 110% in the experiment on BT-549 breast; 103% with MDA-MB-435 melanoma; 105% in the experiment with SW-620 colon. The growth with MCF7 breast is 92.5%; with HCT-116 colon, 108%; in the experiment with HCC-2998 colon, 109%; in the experiment with KM12 colon, 105%.

As to `CN(C)CCN1C(=O)c2cccc3c(-c4ccc5ncn(C6CCCCC6)c5c4)ccc(c23)C1=O`, the growth in the experiment with RPMI-8226 leukemia was 7.51% (active); in the experiment with OVCAR-8 ovarian, 14.7%; in the experiment with OVCAR-5 ovarian, 35.8%; with OVCAR-4 ovarian it was 30.8%; in the experiment on IGROV1 ovarian it was 20.4%; in the experiment on OVCAR-3 ovarian, 37.6%. Besides, the growth in the experiment with HS 578T breast was 40.8%; in the experiment with NCI/ADR-RES ovarian, 20.1%; with T-47D breast, 27.8%; with BT-549 breast it was 56.5%; with MDA-MB-435 melanoma, 39.9%; in the experiment with SW-620 colon, 21.4%. For the same molecule, the growth is 12.1% in the experiment with MCF7 breast, 8.6% (active) with HCT-116 colon, 39.8% in the experiment with HCC-2998 colon and 24.8% in the experiment with KM12 colon.

As to `COc1ccc(OC)c(/C=C/c2nc(SCc3ccccc3)n(-c3ccc(Cl)cc3)n2)c1`, the growth in the experiment with RPMI-8226 leukemia was 42.5%; with OVCAR-8 ovarian it was 83.6%; in the experiment with OVCAR-5 ovarian it was 102%; with SK-OV-3 ovarian, 86.2%; with IGROV1 ovarian, 43.9%; with OVCAR-3 ovarian, 17.3%. The growth in the experiment on HS 578T breast is -2.4% (active); with NCI/ADR-RES ovarian, 19.1%; with T-47D breast, 78%; in the experiment with BT-549 breast, 61.8%; with MDA-MB-435 melanoma, -24.9% (active); in the experiment with SW-620 colon, 28.2%. Moreover, the growth is 52.9% with MCF7 breast, 20.2% in the experiment on HCT-116 colon, 73.1% in the experiment on HCC-2998 colon and 31.1% in the experiment on KM12 colon.

In the case of `CNc1ccc(CSc2ccc(C)cc2)cc1`, the growth is 20.8% in the experiment on RPMI-8226 leukemia; 91.1% in the experiment with OVCAR-8 ovarian; 101% in the experiment with OVCAR-5 ovarian; 34% with OVCAR-4 ovarian; 78.6% in the experiment with IGROV1 ovarian; 90.6% with OVCAR-3 ovarian. Besides, the growth was 95.8% in the experiment on HS 578T breast; 92.1% with NCI/ADR-RES ovarian; 64.5% with T-47D breast; 85.2% with MDA-MB-435 melanoma; 93.7% with SW-620 colon; 77% in the experiment on MCF7 breast. Also, the growth in the experiment on HCT-116 colon is 93.6%; in the experiment with HCC-2998 colon, 94%; in the experiment with KM12 colon it was 62.4%.

For the molecule `CCN1Cc2c(/C=C/c3ccccc3)nc3ccc(OC)cc3c2N(c2cccc(Cl)c2)C1`, the growth was -1.25% (active) in the experiment with RPMI-8226 leukemia; 89.4% in the experiment on OVCAR-8 ovarian; 95.4% in the experiment with OVCAR-5 ovarian; 67.5% in the experiment with OVCAR-4 ovarian; 74.7% in the experiment with OVCAR-3 ovarian; 105% in the experiment with HS 578T breast. Also, the growth in the experiment on NCI/ADR-RES ovarian is 77.4%; in the experiment on T-47D breast it was 55.1%; with BT-549 breast, 95.2%; in the experiment on MDA-MB-435 melanoma, 76.1%; in the experiment on SW-620 colon it was 67.4%; in the experiment on MCF7 breast it was 78.5%. Besides, the values for the growth in the experiment on HCT-116 colon, in the experiment with HCC-2998 colon and with KM12 colon were 45.8%, 86% and 94.2%, respectively.

Take `O=[N+]([O-])c1ccc(Oc2cccnc2)c([N+](=O)[O-])c1`: the growth in the experiment with RPMI-8226 leukemia was 25.4%; in the experiment on OVCAR-8 ovarian it was 91.7%; in the experiment with OVCAR-5 ovarian, 93.6%; in the experiment on OVCAR-4 ovarian, 50.2%; in the experiment with IGROV1 ovarian it was 92.2%; in the experiment with OVCAR-3 ovarian it was 66.2%. Besides, the growth was 81.9% in the experiment with HS 578T breast; 51.4% in the experiment with NCI/ADR-RES ovarian; 61.1% in the experiment with T-47D breast; 72.3% in the experiment on BT-549 breast; 26.9% in the experiment with MDA-MB-435 melanoma; 1.5% (active) in the experiment on SW-620 colon. Besides, the growth is 46.7% with MCF7 breast, 8.43% (active) with HCT-116 colon and 56.8% in the experiment on KM12 colon.

As to `CCCCCCN1C(=O)C2=C(c3ccc(Cl)cc3)Nc3c(c(C)nn3-c3ccccc3)C2c2ccccc21` (stereo not given), the growth was 81.2% with RPMI-8226 leukemia; 92.5% in the experiment with OVCAR-8 ovarian; 100% with OVCAR-5 ovarian; 90.5% in the experiment on OVCAR-4 ovarian; 100% in the experiment on IGROV1 ovarian; 92.7% in the experiment on OVCAR-3 ovarian. The growth in the experiment with HS 578T breast was 118%; with NCI/ADR-RES ovarian, 97.8%; in the experiment on T-47D breast, 84.5%; in the experiment with BT-549 breast, 102%; in the experiment with MDA-MB-435 melanoma it was 89.8%; in the experiment with SW-620 colon, 111%. Further, the growth in the experiment on MCF7 breast was 77.8%; with HCT-116 colon, 87.9%; in the experiment on HCC-2998 colon, 92.1%; in the experiment on KM12 colon it was 107%.
